# Columns and labels:
# [1] = biological target: T1, Ephrin type-A receptor 3 (Homo sapiens) (UniProt P29320); conditions: at 10 µM
# T1 sequence (whole entry): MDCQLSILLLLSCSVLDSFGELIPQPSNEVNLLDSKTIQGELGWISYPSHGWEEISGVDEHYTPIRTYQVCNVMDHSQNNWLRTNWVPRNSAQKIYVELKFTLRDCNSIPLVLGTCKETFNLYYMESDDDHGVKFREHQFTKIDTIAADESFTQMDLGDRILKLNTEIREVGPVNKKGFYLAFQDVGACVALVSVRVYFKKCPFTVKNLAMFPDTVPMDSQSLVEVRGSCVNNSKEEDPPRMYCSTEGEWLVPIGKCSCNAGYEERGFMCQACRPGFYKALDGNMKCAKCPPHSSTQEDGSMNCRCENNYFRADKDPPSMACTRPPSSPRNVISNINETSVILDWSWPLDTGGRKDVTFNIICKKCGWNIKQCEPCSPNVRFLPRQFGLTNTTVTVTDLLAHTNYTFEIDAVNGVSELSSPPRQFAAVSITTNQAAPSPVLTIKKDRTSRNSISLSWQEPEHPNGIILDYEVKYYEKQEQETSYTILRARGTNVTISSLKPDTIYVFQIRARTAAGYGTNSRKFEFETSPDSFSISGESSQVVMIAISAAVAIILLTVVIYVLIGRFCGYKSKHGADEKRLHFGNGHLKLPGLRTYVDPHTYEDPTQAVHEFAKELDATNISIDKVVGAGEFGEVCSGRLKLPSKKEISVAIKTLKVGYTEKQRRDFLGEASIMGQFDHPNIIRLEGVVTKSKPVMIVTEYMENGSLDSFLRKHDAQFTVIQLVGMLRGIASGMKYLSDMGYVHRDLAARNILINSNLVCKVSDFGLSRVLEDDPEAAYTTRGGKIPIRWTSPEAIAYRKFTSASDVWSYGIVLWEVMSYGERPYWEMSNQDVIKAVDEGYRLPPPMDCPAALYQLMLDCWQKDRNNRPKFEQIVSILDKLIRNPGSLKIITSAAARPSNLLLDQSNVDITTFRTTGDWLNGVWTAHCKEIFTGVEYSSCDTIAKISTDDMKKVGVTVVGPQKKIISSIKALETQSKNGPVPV
# [2] = biological target: Ephrin type-A receptor 4 (Homo sapiens) (UniProt P54764); conditions: at 1 µM
# Ephrin type-A receptor 4 (Homo sapiens), sequence (P54764 whole entry): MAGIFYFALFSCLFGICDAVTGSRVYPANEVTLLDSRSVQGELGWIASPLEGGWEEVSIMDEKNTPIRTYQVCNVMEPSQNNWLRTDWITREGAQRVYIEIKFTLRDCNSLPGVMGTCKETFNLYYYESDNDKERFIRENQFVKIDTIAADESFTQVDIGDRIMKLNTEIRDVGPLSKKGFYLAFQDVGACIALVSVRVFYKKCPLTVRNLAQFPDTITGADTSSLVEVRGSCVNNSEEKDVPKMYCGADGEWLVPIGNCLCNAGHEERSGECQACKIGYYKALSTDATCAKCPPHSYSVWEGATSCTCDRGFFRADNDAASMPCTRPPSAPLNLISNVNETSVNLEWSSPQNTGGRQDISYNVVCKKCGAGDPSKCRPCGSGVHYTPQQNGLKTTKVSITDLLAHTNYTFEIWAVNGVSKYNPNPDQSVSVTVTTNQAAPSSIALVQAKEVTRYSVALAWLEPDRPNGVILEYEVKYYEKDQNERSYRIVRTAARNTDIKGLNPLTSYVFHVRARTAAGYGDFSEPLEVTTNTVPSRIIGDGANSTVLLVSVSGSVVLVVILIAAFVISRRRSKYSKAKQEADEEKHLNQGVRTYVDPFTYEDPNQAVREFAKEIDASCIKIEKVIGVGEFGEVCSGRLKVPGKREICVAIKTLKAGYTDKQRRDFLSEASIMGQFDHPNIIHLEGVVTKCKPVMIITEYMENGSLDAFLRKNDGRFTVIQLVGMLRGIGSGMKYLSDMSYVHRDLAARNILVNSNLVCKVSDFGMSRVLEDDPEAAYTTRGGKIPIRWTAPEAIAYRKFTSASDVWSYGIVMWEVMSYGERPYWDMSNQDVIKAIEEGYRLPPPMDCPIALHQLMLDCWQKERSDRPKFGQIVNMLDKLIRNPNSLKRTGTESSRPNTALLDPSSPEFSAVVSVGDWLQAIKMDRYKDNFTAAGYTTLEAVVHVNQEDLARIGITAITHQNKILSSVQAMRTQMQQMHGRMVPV
# [3] = biological target: Ephrin type-A receptor 4 (Homo sapiens) (UniProt P54764); conditions: at 10 µM
# [4] = biological target: Ephrin type-A receptor 5 (Homo sapiens) (UniProt P54756); conditions: at 1 µM
# Ephrin type-A receptor 5 (Homo sapiens), sequence (P54756 whole entry): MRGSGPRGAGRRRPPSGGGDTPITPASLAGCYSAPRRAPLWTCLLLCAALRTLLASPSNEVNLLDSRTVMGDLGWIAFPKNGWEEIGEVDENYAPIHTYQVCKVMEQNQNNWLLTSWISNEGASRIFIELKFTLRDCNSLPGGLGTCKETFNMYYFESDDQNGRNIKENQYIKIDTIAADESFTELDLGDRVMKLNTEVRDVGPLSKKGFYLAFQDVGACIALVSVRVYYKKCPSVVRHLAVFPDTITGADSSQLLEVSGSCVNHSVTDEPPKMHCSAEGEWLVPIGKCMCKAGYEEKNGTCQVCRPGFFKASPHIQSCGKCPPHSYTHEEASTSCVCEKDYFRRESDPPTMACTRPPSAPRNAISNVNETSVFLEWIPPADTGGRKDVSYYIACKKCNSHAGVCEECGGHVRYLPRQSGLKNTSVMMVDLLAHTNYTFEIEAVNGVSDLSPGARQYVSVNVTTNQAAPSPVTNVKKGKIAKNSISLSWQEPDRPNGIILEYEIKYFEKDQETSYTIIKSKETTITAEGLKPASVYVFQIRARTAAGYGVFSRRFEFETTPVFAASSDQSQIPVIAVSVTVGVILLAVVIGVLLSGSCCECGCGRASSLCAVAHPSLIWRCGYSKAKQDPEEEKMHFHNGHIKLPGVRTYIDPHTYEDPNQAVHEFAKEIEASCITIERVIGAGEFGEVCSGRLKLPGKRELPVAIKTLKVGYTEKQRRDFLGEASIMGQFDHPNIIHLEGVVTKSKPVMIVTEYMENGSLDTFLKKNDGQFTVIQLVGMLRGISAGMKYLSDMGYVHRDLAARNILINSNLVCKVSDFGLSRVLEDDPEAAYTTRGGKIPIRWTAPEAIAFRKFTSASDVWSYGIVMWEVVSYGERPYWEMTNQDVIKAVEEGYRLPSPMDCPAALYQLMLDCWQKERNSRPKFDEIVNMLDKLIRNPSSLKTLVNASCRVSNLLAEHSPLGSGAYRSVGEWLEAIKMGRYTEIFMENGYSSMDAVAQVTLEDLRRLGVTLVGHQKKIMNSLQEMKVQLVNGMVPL
# [5] = biological target: Ephrin type-A receptor 5 (Homo sapiens) (UniProt P54756); conditions: at 10 µM
# [6] = biological target: Ephrin type-A receptor 7 (Homo sapiens) (UniProt Q15375); conditions: at 1 µM
# Ephrin type-A receptor 7 (Homo sapiens), sequence (Q15375 28-998 limits assumed): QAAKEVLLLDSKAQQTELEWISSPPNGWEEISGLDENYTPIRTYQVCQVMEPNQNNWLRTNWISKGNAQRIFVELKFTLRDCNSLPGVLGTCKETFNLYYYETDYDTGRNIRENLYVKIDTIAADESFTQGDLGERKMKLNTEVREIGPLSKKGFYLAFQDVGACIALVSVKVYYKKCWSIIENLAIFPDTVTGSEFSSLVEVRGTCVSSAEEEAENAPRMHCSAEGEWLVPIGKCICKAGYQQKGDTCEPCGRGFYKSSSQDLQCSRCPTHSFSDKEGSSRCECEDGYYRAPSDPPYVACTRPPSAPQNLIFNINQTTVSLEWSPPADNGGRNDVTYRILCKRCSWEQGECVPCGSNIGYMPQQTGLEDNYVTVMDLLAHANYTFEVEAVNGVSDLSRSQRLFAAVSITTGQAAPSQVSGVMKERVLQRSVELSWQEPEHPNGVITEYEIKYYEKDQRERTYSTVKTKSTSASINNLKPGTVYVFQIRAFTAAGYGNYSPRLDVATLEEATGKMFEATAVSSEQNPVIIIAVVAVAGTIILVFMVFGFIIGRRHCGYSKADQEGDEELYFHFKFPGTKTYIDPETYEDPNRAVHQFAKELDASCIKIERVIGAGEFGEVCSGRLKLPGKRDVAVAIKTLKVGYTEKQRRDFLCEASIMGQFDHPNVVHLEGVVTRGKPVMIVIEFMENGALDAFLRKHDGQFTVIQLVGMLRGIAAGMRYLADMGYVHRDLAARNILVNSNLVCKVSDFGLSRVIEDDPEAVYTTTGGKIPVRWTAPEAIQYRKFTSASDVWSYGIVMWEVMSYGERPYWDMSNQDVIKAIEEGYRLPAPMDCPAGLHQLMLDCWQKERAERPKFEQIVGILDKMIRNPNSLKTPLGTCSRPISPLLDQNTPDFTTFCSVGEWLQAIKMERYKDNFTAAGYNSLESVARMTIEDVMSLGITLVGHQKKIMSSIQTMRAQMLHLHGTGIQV
# [7] = biological target: Ephrin type-A receptor 7 (Homo sapiens) (UniProt Q15375); conditions: at 10 µM
# [8] = biological target: T2, Ephrin type-A receptor 8 (Homo sapiens) (UniProt P29322); conditions: at 1 µM
# T2 sequence (whole entry): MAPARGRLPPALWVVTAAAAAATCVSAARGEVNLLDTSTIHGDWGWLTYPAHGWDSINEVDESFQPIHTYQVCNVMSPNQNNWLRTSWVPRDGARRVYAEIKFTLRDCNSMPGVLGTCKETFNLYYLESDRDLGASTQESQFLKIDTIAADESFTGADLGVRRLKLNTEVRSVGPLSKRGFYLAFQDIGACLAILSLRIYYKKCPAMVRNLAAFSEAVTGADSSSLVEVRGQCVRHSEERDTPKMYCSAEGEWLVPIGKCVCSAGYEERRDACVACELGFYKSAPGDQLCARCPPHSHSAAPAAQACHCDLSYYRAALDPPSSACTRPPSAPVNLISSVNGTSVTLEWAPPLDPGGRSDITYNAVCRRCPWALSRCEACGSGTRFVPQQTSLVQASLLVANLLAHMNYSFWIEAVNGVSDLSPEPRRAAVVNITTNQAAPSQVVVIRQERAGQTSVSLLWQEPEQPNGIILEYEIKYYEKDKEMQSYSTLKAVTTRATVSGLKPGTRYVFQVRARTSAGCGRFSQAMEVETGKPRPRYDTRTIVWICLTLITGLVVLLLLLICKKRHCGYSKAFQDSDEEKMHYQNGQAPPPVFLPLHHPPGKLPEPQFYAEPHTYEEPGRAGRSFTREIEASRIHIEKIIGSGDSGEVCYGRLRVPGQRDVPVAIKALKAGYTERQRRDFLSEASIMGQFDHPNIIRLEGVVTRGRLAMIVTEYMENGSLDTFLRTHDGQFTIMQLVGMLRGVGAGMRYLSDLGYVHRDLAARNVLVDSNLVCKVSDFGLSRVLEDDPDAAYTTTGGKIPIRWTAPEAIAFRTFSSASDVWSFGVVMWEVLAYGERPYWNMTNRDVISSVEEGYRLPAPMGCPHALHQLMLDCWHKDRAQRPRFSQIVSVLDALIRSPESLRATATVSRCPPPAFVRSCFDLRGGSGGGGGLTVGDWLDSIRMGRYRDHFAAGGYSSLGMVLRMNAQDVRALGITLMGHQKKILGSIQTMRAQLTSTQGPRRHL
# [9] = biological target: T2, Ephrin type-A receptor 8 (Homo sapiens); conditions: at 10 µM
# [10] = biological target: T3, Ephrin type-B receptor 1 (Homo sapiens) (UniProt P54762); conditions: at 1 µM
# T3 sequence (whole entry): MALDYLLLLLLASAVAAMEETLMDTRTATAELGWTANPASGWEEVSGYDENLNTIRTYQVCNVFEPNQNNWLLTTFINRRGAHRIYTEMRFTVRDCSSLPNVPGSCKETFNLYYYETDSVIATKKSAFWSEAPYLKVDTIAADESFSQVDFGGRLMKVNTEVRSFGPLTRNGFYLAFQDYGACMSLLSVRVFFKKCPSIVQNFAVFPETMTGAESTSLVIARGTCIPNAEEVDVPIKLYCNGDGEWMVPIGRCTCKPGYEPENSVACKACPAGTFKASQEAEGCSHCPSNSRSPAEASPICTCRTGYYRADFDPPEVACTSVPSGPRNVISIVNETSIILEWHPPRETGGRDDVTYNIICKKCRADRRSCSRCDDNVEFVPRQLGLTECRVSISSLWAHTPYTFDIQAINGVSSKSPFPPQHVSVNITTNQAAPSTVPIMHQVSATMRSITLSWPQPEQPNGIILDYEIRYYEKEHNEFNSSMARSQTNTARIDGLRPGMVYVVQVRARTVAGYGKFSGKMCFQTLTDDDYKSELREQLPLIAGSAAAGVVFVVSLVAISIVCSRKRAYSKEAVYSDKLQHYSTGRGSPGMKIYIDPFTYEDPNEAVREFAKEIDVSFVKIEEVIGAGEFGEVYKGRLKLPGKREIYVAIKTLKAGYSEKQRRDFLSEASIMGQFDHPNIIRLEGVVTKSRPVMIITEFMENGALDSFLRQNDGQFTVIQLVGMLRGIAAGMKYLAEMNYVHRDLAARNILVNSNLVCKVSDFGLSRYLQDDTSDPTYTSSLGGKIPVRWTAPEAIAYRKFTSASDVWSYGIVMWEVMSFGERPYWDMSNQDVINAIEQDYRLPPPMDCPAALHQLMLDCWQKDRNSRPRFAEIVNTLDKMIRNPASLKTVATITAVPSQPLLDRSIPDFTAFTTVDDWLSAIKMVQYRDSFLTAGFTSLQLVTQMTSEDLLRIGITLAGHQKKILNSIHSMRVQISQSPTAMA
# [11] = biological target: T3, Ephrin type-B receptor 1 (Homo sapiens); conditions: at 10 µM
# [12] = biological target: T4, Ephrin type-B receptor 2 (Homo sapiens) (UniProt P29323); conditions: at 1 µM
# T4 sequence (whole entry): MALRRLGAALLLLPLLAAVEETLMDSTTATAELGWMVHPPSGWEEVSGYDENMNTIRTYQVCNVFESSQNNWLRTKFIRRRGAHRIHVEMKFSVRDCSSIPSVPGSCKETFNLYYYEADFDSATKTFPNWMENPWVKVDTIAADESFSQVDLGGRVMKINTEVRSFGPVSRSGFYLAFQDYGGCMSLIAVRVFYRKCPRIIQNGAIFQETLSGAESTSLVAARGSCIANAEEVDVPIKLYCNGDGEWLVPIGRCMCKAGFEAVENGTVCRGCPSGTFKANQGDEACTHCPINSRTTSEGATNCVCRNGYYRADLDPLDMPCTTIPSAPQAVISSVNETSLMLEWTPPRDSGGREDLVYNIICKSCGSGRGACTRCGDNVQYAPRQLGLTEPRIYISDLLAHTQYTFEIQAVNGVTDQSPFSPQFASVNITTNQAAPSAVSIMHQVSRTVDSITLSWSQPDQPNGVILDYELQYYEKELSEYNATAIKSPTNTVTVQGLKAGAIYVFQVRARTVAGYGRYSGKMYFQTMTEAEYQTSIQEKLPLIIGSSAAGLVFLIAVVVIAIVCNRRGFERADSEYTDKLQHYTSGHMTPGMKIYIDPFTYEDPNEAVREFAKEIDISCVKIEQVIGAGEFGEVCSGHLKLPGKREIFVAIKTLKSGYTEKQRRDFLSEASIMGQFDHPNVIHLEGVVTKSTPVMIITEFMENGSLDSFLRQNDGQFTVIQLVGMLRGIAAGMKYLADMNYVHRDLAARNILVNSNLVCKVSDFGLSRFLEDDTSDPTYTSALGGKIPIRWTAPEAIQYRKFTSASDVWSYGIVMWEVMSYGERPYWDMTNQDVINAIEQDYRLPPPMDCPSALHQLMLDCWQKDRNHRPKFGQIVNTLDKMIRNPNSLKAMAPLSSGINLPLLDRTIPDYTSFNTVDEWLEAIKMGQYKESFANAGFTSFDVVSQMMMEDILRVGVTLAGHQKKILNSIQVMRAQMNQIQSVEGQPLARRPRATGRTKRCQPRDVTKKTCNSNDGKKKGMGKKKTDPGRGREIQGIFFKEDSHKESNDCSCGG
# [13] = biological target: T4, Ephrin type-B receptor 2 (Homo sapiens); conditions: at 10 µM
# [14] = biological target: T5, Ephrin type-B receptor 3 (Homo sapiens) (UniProt P54753); conditions: at 1 µM
# T5 sequence (whole entry): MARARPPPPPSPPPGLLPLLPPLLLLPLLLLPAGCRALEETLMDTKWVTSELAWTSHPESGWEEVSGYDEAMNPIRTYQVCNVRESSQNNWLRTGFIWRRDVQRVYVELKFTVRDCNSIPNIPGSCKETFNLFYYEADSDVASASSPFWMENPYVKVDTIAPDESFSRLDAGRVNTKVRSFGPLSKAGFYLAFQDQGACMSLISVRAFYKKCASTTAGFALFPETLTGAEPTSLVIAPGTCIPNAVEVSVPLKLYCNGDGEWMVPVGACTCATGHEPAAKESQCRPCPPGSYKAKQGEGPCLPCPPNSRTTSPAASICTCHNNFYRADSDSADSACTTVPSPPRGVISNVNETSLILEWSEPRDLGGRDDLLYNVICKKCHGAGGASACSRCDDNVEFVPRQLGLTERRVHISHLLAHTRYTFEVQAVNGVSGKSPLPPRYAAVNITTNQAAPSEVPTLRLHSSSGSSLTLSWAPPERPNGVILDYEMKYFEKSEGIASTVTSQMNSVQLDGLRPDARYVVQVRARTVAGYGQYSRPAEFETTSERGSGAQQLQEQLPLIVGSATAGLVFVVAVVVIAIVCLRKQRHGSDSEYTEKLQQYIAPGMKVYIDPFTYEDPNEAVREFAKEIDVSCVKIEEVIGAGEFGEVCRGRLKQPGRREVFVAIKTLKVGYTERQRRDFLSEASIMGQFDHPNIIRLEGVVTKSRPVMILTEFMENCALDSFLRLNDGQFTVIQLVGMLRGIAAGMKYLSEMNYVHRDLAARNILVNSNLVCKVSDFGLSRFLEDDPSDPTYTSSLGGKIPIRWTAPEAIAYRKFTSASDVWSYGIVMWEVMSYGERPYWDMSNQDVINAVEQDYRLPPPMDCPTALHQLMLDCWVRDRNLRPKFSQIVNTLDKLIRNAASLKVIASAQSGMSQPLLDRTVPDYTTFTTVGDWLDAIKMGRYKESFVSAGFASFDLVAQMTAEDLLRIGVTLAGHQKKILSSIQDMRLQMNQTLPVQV
# [15] = biological target: T5, Ephrin type-B receptor 3 (Homo sapiens); conditions: at 10 µM
# [16] = biological target: T6, Ephrin type-B receptor 4 (Homo sapiens) (UniProt P54760); conditions: at 1 µM
# T6 sequence (whole entry): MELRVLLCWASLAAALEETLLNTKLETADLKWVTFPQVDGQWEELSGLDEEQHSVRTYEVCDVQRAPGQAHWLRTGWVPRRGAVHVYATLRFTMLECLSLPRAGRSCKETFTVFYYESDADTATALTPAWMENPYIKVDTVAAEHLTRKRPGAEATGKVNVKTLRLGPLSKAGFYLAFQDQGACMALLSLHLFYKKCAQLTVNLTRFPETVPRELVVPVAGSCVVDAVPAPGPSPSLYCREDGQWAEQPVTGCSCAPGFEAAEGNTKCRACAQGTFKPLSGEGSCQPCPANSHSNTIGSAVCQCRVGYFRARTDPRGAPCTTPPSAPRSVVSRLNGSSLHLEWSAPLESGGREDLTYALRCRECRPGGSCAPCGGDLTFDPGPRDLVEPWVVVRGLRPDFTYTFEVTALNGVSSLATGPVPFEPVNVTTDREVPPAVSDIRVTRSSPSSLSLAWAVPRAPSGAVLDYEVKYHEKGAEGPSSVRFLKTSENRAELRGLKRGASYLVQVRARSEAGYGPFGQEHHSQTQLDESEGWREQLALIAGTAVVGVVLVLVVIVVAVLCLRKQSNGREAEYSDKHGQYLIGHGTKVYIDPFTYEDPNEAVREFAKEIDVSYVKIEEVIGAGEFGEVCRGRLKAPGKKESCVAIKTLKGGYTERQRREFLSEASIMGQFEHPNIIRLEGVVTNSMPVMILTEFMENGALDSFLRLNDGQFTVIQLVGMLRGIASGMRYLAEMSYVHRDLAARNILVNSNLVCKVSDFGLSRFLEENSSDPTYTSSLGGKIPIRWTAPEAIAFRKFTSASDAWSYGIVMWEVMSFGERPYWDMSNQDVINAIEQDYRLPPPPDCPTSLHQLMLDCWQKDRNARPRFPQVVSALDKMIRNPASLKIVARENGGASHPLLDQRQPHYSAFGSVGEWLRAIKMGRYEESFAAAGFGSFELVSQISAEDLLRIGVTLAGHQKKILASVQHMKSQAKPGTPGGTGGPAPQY
# [17] = biological target: T6, Ephrin type-B receptor 4 (Homo sapiens); conditions: at 10 µM
# [18] = biological target: Receptor tyrosine-protein kinase erbB-4 (Homo sapiens) (UniProt Q15303); conditions: at 1 µM
# Receptor tyrosine-protein kinase erbB-4 (Homo sapiens), sequence (Q15303 whole entry): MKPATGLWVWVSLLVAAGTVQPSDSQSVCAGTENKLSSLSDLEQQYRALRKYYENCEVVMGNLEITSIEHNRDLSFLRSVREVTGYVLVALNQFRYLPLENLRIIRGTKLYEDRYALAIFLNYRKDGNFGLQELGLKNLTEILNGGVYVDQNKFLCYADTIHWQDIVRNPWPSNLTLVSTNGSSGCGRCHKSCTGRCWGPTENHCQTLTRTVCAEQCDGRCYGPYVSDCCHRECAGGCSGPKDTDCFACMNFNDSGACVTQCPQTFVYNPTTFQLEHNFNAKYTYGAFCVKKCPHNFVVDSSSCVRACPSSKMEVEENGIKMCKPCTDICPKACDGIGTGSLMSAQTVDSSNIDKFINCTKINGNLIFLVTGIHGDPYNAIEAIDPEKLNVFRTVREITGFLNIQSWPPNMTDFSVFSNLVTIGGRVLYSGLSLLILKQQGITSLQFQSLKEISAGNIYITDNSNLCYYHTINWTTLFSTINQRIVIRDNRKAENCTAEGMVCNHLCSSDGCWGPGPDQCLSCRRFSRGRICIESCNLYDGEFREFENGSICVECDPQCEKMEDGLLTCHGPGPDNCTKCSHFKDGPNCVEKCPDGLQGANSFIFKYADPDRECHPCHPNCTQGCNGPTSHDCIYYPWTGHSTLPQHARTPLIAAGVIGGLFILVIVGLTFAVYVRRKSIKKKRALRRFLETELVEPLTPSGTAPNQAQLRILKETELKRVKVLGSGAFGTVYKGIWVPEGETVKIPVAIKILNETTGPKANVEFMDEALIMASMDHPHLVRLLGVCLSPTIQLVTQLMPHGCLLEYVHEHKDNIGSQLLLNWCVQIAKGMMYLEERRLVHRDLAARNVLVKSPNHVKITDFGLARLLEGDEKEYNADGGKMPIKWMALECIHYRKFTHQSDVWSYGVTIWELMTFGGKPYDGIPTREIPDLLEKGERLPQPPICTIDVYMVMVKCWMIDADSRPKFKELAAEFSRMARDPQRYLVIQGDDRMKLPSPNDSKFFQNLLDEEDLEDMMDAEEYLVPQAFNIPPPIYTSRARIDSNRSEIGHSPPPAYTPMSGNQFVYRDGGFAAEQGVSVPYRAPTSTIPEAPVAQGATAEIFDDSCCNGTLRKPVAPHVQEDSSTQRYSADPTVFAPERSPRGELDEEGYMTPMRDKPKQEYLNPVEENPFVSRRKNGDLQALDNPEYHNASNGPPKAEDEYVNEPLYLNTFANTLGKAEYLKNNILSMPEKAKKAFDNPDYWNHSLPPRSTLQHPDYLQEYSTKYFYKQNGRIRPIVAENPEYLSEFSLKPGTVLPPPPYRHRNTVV
# [19] = biological target: Receptor tyrosine-protein kinase erbB-4 (Homo sapiens) (UniProt Q15303); conditions: at 10 µM
# [20] = biological target: Focal adhesion kinase 1 (Homo sapiens) (UniProt Q05397); conditions: at 1 µM
compound,measurement,setting,value
CC(C)(C)n1nc(Cc2cccc3ccccc23)c2c(N)ncnc21,residual activity,[1],8%
same,residual activity,[2],47%
same,residual activity,[3],5%
same,residual activity,[4],21%
same,residual activity,[5],5%
same,residual activity,[6],89%
same,residual activity,[7],33%
same,residual activity,[8],33%
same,residual activity,[9],6%
same,residual activity,[10],13%
same,residual activity,[11],0%
same,residual activity,[12],3%
same,residual activity,[13],-1%
same,residual activity,[14],112% (inactive)
same,residual activity,[15],12%
same,residual activity,[16],3%
same,residual activity,[17],-3%
same,residual activity,[18],51%
same,residual activity,[19],8%
same,residual activity,[20],122%
